# Data published in PubChem BioAssay (NCI).
# The panel holds about 83,000 compounds, 20% with a hit somewhere; the sample as a whole holds those more often.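 Activity criterion: percent growth below 10, measured after cells in 96-well plates were exposed to a single compound concentration for 48 hours.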 Activity calls are given as the source filed them.
# Tested on: MCF7 breast
# Assay: NCI-60 one-dose screen, 48 h (100 = growth as untreated, 0 = no growth, -100 = all killed)
# Conditions: 10 µM unless noted
# Description: Growth inhibition of the MCF7 human tumor cell line is measured as a screen for anti-cancer activity. Cells are grown in 96 well plates and exposed to the test compound for 48 hours. Compounds are tested at a single concentration, which is 10^-5 M for most compounds. The reported endpoint is percent growth (GI% or GIPRCNT), where numbers from 0 - 100% represent growth inhibition, and numbers from -100% - 0 represent cell death. For example, a value of 40 represents 60% growth inhibition. A value of 0 means no net growth occurred over the course of the experiment. A value of -40 indicates 40% of cells at the beginning of the experiment died by the end of the experiment. A value of -100 means all cells are dead at the end of the experiment.
# NCI-60 Human Tumor Cell Lines Screen was performed using the standard one-dose NCI protocol, which is described in more detail at https://dtp.cancer.gov/discovery_development/nci-60/default.htm.
# Compounds with GIPRCNT values below 10 were considered active. Activity score was based on GIPRCNT using the following formula: […]
# Score is 0 for GIPRCNT values of 100 or above, 50 for GIPRCNT values of 0, and 100 for GIPRCNT values of -100.
row,Compound,growth
1,Nc1cccc(S(=O)(=O)c2cccc(N)c2)c1,105% (inactive)
2,CC(C)NC(=O)OCC#CCOC(=O)NC(C)C,94.4% (inactive)
3,COc1cc(OC)cc(-c2n/c(=C\c3c(O)[nH]c4ccc(Cl)cc34)cc3c2=Nc2ccccc2-3)c1,24.3% (inactive)
4,O=C1/C(=C\c2cccn2Cc2ccc(Cl)cc2)c2ccccc2N1c1c(Cl)cccc1Cl,12.8% (inactive)
5,Nc1ccc(N(O)/C=C2\C=CC=CC2=O)cc1N,115% (inactive)
6,C/C(CC(=O)NNc1ccc([N+](=O)[O-])cc1)=N\Nc1ccc([N+](=O)[O-])cc1,83.8% (inactive)
7,CCOc1ccc([C@@H]2[C@@H](Oc3ccccc3)C(=O)N2c2cc(OC)c(OC)c(OC)c2)cc1,16.9% (inactive)
8,CNCc1ccccc1CN(CC(=O)Nc1ccc2c(c1)CC1(C2)C(=O)Nc2ncccc21)C(=O)C(C)(C)C (stereo not given),102% (inactive)
9,O=C1C(Cl)=C(N/N=c2/[nH][nH]/c(=N/NC3=C(Cl)C(=O)c4ccccc4C3=O)c3ccccc23)C(=O)c2ccccc21,54% (inactive)
10,C=C1NC(=O)C(C(C)CC)NC(=O)C2CSCC(NC(=O)CCC(=O)O)C(=O)NC(Cc3ccccc3)C(=O)NC(C)C(=O)NC(CC(C)CC)C(=O)NC(C(=O)NC(Cc3ccccc3)C(=O)N3CCCC3C(=O)N2)C(C)OC(=O)C(CO)NC(=O)C(C(O)COC)N(C)C(=O)C(C(C)C)NC(=O)C(CC(C)CC)NC1=O (stereo not given),16.9% [6 µM] (inactive)
11,COc1cc(C2C=C(C)N=C3SC=NN32)cc(OC)c1OC (stereo not given),98.9% (inactive)
12,OC(c1cc2cc(Cl)ccc2c2cc(C(F)(F)F)ccc12)C1CCCCN1 (stereo not given),-86.3% (active)
13,COc1ccc([C@@H]2[C@@H](Oc3ccccc3)C(=O)N2c2cc(OC)c(OC)c(OC)c2)cc1F,14.1% (inactive)
14,C#CC[C@@H]1C[C@]2(C)[C@H]3CC=C4[C@H]5[C@@H](C)[C@H](C)CC[C@]5(C(=O)NCCCCCCCCN)CC[C@@]4(C)[C@]3(C)CC[C@H]2C(C)(C)[C@H]1OC(C)=O,-80.4% (active)
15,CCCCCCCCNC(C)C(O)c1ccc(SC(C)C)cc1 (stereo not given),54% (inactive)
16,O=C(CN1CCN(c2ccccc2)CC1)N1CCN(c2nnc(-c3ccc(Cl)cc3)c(-c3ccc(Cl)cc3)n2)CC1,33% (inactive)
17,COc1ccc2c(c1)N(CCO)C1=C(C(=O)OC1)C2c1cccc(Br)c1 (stereo not given),16.1% (inactive)
18,C=CCn1c(SCC(=O)Nc2ccc(/C(C)=N\O)cc2)nnc1-c1cc(-c2ccc(Cl)cc2)nc2ccccc12,14% (inactive)
19,O=c1c2sc3ccccc3c2nnn1-c1ccc(F)c(Cl)c1,63.9% (inactive)
20,COc1cc(-c2csc(NC(=O)Nc3cccc(C(F)(F)F)c3)n2)cc(OC)c1OC,35.5% (inactive)

row,Compound,growth
1,CCCc1n(Cc2ccc3ccccc3c2)c2ccccc2[n+]1Cc1ccc2ccccc2c1,-64.4% (active)
2,CCN(CC)CCCC(C)Nc1cnc(C(=O)Nc2cc(C)cc3cccnc23)cn1 (stereo not given),57.3% (inactive)
3,CCCCCc1c(C)[nH]c(/C=C2\N=C(c3ccc[nH]3)C=C2CC)c1C,-85.3% (active)
4,O=C(CCc1nc2sc3c(c2c(=O)[nH]1)CCC3)NCc1cn(-c2ccccc2)nc1-c1ccccc1,34.1% (inactive)
5,O=C(C(Br)C(Br)c1ccccc1)C(Br)C(Br)c1ccccc1 (stereo not given),-19.2% (active)
6,C=CCn1c(C)nc2cc(Nc3nc(Nc4ccc5nc(C)n(CC=C)c5c4)nc4ccccc34)ccc21,92.4% (inactive)
7,Oc1ccc(-c2cnc(-c3ccccc3)[nH]2)c(O)c1,83.3% (inactive)
8,Fc1[nH]nc2ccc([C@@H]3Nc4ccc5[nH]ncc5c4[C@H]4C5CCC(C5)[C@@H]34)cc12 (stereo not given in full),21.2% (inactive)
9,CC[C@H](Nc1nc(N)nc(C2CC2)c1C#N)c1nc2cccc(NCc3ccc(C(=O)NO)cc3)c2c(=O)n1-c1ccccc1,4.25% (active)
10,Cc1cc(C#Cc2ccccc2)ccc1-n1c(/C=C/c2ccc(F)cc2)nc2ccccc2c1=O,38.8% (inactive)
11,N#Cc1ccc(NC(=O)Nc2nc3ccc(OC(F)(F)F)cc3s2)cc1,6.26% (active)
12,Cn1c(=O)c2[nH]c(Cc3ccc4c(c3)OCO4)nc2n(C)c1=O,97.7% (inactive)
13,Cc1[nH]nc2ccc3nc(-c4ccc5[nH]ncc5c4)c4c(c3c12)CCCC4,28% (inactive)
14,O=c1[nH]cnc2nc[nH]c12,95.4% (inactive)
15,COc1ccc2[nH]c(O)c(/C=c3/ccc4c(c3)N=C(c3ccc(F)cc3)N=4)c2c1,41.7% (inactive)
16,Clc1ccc2c(c1)-n1cccc1C(c1ccc3ccccc3c1)=NC2,84.4% (inactive)
17,O=C(NNC(=S)Nc1ccccc1)c1ccc(Nc2ncnc3c2cnn3-c2cccc(Br)c2)cc1,103% (inactive)
18,CCOC(=O)c1ccc(NC(=O)NC2=NCCS2)cc1,33.4% (inactive)
19,CC(=O)Nc1ccc(Cl)cc1Cl,100% (inactive)
20,C=CCn1c(C)nc2cc(Nc3nc(N4CCOCC4)nc4nc[nH]c34)ccc21,86.5% (inactive)
